# Among all 48,000 compounds or so, about 13,000 (27%) showed an effect of 50% or more. Some of the results follow.
# Tested on: Wolbachia pipientis
# Assay: Anti-Wolbachia Cell-Based Screen
# Assay type: functional
# Set-up: scale not given: in the data most compounds retested in dose-response had high values
# Conditions: 5 µM
row,Compound,Percent Effect
1,CCCc1cc(CNC(=O)C2CCOc3ccccc3C2)on1 (stereo not given),6.963%
2,CC(C)(C)NCC(=O)N1CCCC(n2ccnc2)C1 (stereo not given),-1.533%
3,CC(Cn1ccnc1)NC(=O)N1CCN(Cc2cccnc2)CC1 (stereo not given),-2.682%
4,CN(C)C(=O)CO[C@H]1CO[C@@]2(CCN(S(C)(=O)=O)C2)C1,-10.41%
5,c1ccc(-c2nccc(CNCC3CCCN3c3cccnn3)n2)cc1 (stereo not given),1.65%
6,COC1CN(C(=O)Nc2ccccc2)CCC(=O)N(C)c2ccccc21 (stereo not given),93.19%
7,Cc1cnccc1-c1cnn(CCNC(=O)c2cccnc2)c1C1CC1.Cl,156.9%
8,COCCCN1CCC(NC2CSCCc3ccccc32)CC1 (stereo not given),3.161%
9,Cc1ccc(S(=O)(=O)NCCCN2CCC(O)CC2)c(F)c1,10.81%
10,N#Cc1ccc(N2CCCN(CC(=O)N3CCOCC3)CC2)cc1,-7.861%
11,Cc1nc(CNc2ncc(Br)cn2)n[nH]1,-4.306%
12,CC(C)CC(C)N(C)Cc1nnc(-c2ccco2)o1 (stereo not given),9.065%
13,Cc1nc(CN2CCCC(NCC(=O)Nc3cccnc3)C2)no1 (stereo not given),-1.962%
14,O=C(c1cccc(CO)n1)N1CCOC(c2ccc(Cl)c(Cl)c2)C1 (stereo not given),-12.21%
15,O=C1OCCN1Cc1cccc(C(F)(F)F)c1F,-20.92%
16,[O-][S+](Cc1c(F)cccc1Cl)Cc1nnnn1C1CC1 (stereo not given),117.1%
17,COCCc1noc(CN(C)c2cc(C)ncn2)n1,-9.011%
18,Cc1ccsc1S(=O)(=O)N1CCc2c(c(C(=O)O)nn2CC2CC2)C1,-2.186%
19,CC(=O)c1c(F)cccc1N1CCC(C(N)=O)CC1,16.85%
20,CN1CCN(C(=O)NCCNc2ncccn2)Cc2ccccc21,4.872%
21,NC(=O)C(NC(=O)c1cc(Cl)c[nH]1)c1ccccc1 (stereo not given),10.72%
22,COc1cc(C(=O)N(C)C)ccc1NC(=O)c1ccsc1,-14.53%
23,CCOc1cc(/C=C/c2ncc(C(=O)NC)s2)ccc1OC,34.03%
24,CC(C)(C)C(=O)N1C[C@H](c2ccsc2)[C@H]2CN(Cc3cccs3)CC[C@H]21.Cl,6.375%
25,CS(=O)(=O)Cc1nc(CN2CCc3ccccc3CC2)cs1,14.86%
26,CNc1ncc(C(=O)N2CCC3(CC2)Nc2ccccc2NC3=O)cn1,-19.06%
27,CCN1CCC(CNC(=O)C2(c3cccc(C)c3)CC2)C1 (stereo not given),-3.143%

row,Compound,Percent Effect
1,Cc1cc(NC(=O)CN2C(=O)CC(C)(C)c3ccccc32)no1,116.9%
2,Cc1cccc(-n2ncc(C(=O)N3CCn4c(C)nnc4C3)c2C)c1,-8.447%
3,Cc1ccccc1NC(=O)NCCn1nc(C(F)(F)F)n(C)c1=O,4.371%
4,CCC(=O)N1CCCC1c1nc(N(C)C)ncc1-c1ccc(Cl)cc1 (stereo not given),84.51%
5,CS(=O)(=O)N1CCO[C@@H]2CN(Cc3ccc(F)cc3)CC[C@@H]2C1.O=C(O)C(F)(F)F,-0.3298%
6,C[C@@H](CO)Nc1nccc(-c2cnc3sc(Cl)cn3c2=O)n1,101.5%
7,NC(=O)CCN(C(=O)CSc1ccc(F)cc1)c1ccc(F)cc1,-8.487%
8,c1ccc2c(Cc3nnc([C@H]4CCN(CC5CC5)C4)o3)c[nH]c2c1,-3.432%
9,c1ccc(CN2CCC(NCCSc3cnn[nH]3)C2)cc1 (stereo not given),-16.66%
10,Cc1csc(CN(C)c2cc(C)nc3c(C)c(C)nn23)n1,83.18%
11,Cc1cnn(C(C)C2CC2)c1NC(=O)c1ccco1 (stereo not given),-0.6057%
12,CCc1nccn1C1CCCN(C(=O)c2ccc3[nH]nnc3c2)C1 (stereo not given),-5.197%
13,CC(C)N1CCO[C@@H]2CN(C(=O)Cc3cccs3)CC[C@@H]2C1.O=C(O)C(F)(F)F,111.3%
14,Cc1[nH]nc(CCC(=O)NCC2COc3ccccc3C2)c1C (stereo not given),-76.22%
15,CCn1ccnc1CN1CCCC(CO)(CCCc2ccccc2)C1 (stereo not given),6.615%
16,Cc1ccc(NCCNC(=O)c2cc(CC(C)C)n[nH]2)nn1,121%
17,CC(C)(C)c1cc(=O)[nH]c(-c2ccccc2CN2CCCCCC2)n1,107.3%
18,COCCn1cc(NC(=O)NCC2CCN(c3ccccc3)C2)cn1 (stereo not given),6.997%
19,CSCc1cccc(S(=O)(=O)NCc2cnn(C)c2C)c1,-8.017%
20,Cn1c(NC(=O)CCS(=O)(=O)C2CCCC2)nc2cc(Cl)ccc21,1.786%
21,Cc1ccc(CNc2nc(O)cc(C3CC(=O)N(C)C3)n2)cc1 (stereo not given),96.21%
22,Cc1ccc2c(c1)c(CNC(C)Cn1nc(C)cc1C)nn2C (stereo not given),8.057%
23,CCC(=O)N1CCC(c2nc3ccc(NC(C)C)cn3n2)CC1,-7.587%
24,Cc1cccnc1CN1CC[C@H](Oc2cccc(F)c2)[C@@](C)(O)C1,112.2%
25,CCCc1nc(N(C)CCc2noc(C(C)C)n2)c2cnn(C)c2n1,13.53%
26,CNc1nc(C)c(C(=O)N2CCC(C(O)Cc3ccccc3)CC2)s1 (stereo not given),102.6%
27,COc1cc2cc3c(nc2cc1OC)OCCN(CC1CC1)C3,154.4%

row,Compound,Percent Effect
1,Cc1cc(C)n(CC2CN(Cc3nc4ccccc4s3)CCO2)n1 (stereo not given),100.5%
2,CC(C)CS(=O)(=O)N1CCC2(CC1)CCn1c(-c3cnn(C)c3)cnc12,2.953%
3,CCc1nc(C2CCCN2Cc2nnc(Cc3ccccc3)o2)no1 (stereo not given),6.131%
4,O=C(O)C(F)(F)F.c1cncc(COC2COC3(CCN(c4cnccn4)CC3)C2)c1 (stereo not given),8.045%
5,O=C(c1ccc2c(c1)COC2)N1CCCN(Cc2cscn2)CC1,97.01%
6,Cc1cnn(CC2CCCN2CC(=O)Nc2nncs2)c1 (stereo not given),1.96%
7,CCN(CC(=O)NC)C(=O)Cc1nc(-c2ccco2)oc1C,-1.768%
8,Cc1nnc(CN(C)Cc2nc3c(s2)CCCC3)o1,-39.73%
9,COc1ccc(C(=O)N2CCCC2c2ccco2)cc1OC (stereo not given),-0.7331%
10,O=C(O)C(F)(F)F.O=C(c1ncccn1)N1C[C@H]2CCC[C@@]2(COCc2cccnc2)C1,0.3809%
11,CC(=O)Nc1nc2c(s1)C(C)(C)Nc1ccccc1S2,66.2%
12,CC(=O)C(Cc1ccccc1)NC(=O)CSc1nccn1C1CC1 (stereo not given),4.235%
13,CCOC(=O)CNC(=O)N1CCCC(CNC(=O)c2ccco2)C1 (stereo not given),-9.65%
14,CS(=O)(=O)Cc1ccc(NC(=O)Cc2cccnc2)cc1F,17.36%
15,O=C(O)C(F)(F)F.O=C(O)C(F)(F)F.O=C(c1cccnc1)N1CC[C@H](OCC2CC2)[C@@H]1Cc1cccnc1,-13.6%
16,O=C1CC(c2ccc(C(=O)O)cc2)c2ncn(-c3ccccc3)c2N1 (stereo not given),13.74%
17,O=C(NCCN1CCOCC1)NCc1ccc(-n2cccn2)cc1,-7.54%
18,O=C(Nc1cc(C2CCOCC2)[nH]n1)c1cc[nH]n1,-3.397%
19,COc1cc(CNCCn2cc(C)cn2)c2c(c1)CC(C)O2 (stereo not given),-8.791%
20,CCc1cc(N2CCC(NCCSc3nnnn3C)CC2)nc(C)n1,4.673%
21,Cc1cc(NC(=O)N(Cc2ccc(C#N)cc2)C(C)C)no1,2.443%
22,Cc1cc(F)c(C(C(=O)O)N2CCN(Cc3ccccn3)CC2)cc1Cl (stereo not given),7.172%
23,COc1ccccc1CNC(=O)C(C)N1CC(n2cc(C)cn2)C1 (stereo not given),-24.87%
24,c1cnnc(NCC2CN(Cc3cccc4c3OCCO4)CCO2)c1 (stereo not given),4.711%
25,N#Cc1ccc(OC2CCN(C(=O)COCC3CCCO3)CC2)cc1 (stereo not given),-13.18%
26,Cc1ccc(C2(O)CCN(C(=O)CCn3ccc(=O)[nH]c3=O)CC2)nc1,97.51%
27,O=C(NCCn1nc2ccccn2c1=O)c1cccc2[nH]ncc12,-8.467%

row,Compound,Percent Effect
1,O=C1OCCN1CCNCC1(O)CCCN(CCC2CCCCC2)C1=O (stereo not given),3.585%
2,Cc1cccc(CNC(Cn2cncn2)c2ccccc2)c1C (stereo not given),-43.08%
3,O=C(O)c1nc(SCc2ccccc2)ncc1Br,220.2%
4,CCN(C(c1ccc(OC)cc1)c1cccnc1)S(C)(=O)=O (stereo not given),3.822%
5,O=C(c1ccc2[nH]c(=O)[nH]c2c1)N1CCC(Nc2cccnn2)CC1,102.4%
6,O=C(C1CCOCC1)N1C[C@H]2CCC[C@@]2(COc2cccnc2)C1.O=C(O)C(F)(F)F,89.34%
7,CCCN1C[C@H]2CC[C@@H]1CN(Cc1cccc(O)c1)C2,9.983%
8,COc1ccccc1N1CC(NC(=O)c2cc(C(C)C)nn2C)CC1=O (stereo not given),186.5%
9,COc1cccc(N2CCN(C(=O)C(C)Oc3ccccc3)CC2=O)c1 (stereo not given),9.152%
10,Clc1snnc1CN1CCCCC1Cn1cncn1 (stereo not given),-4.6%
11,CN(c1cccnn1)[C@@H]1CC[C@@H]2CN(Cc3ccccc3C(=O)O)C[C@@H]21,106.4%
12,CCn1cc2c(n1)C(COC)CN(Cc1ccoc1)C2 (stereo not given),-1.069%
13,CC(NCC(=O)Nc1ccc(N2CCCCCC2)cc1)c1cccs1 (stereo not given),140.9%
14,CC(=O)Nc1nc(C(=O)NC(C)c2ccc3c(c2)OCCO3)cs1 (stereo not given),7.281%
15,COc1cccc(OC)c1C(C(=O)O)N(C)Cc1c(C)n[nH]c1C (stereo not given),-9.19%
16,CSc1ccsc1C(=O)NC(Cc1ccccc1)C(N)=O (stereo not given),-23.55%
17,Cc1nccn1Cc1cccc(CNC(=O)c2ccn(C)c(=O)c2)c1,4.832%
18,CCS(=O)(=O)N1CCC2(CN(Cc3ccc(C)o3)C2)C1,-24.8%
19,O=C(CCc1nc(Cl)n[nH]1)N1C[C@H](CO)C[C@H](CN2CCCC2)C1,-2.773%
20,C1CCCN(c2nc(C3CC3)ns2)CC1,16.93%
21,Cc1ccc(CN2CC[C@H]3[C@H](CC(Cn4cccn4)N3C)C2)s1.O=C(O)C(F)(F)F.O=C(O)C(F)(F)F.O=C(O)C(F)(F)F (stereo not given in full),96%
22,COc1ncc(-c2cc(NCCN(C)C)nc3[nH]ccc23)c(OC)n1,-3.716%
23,O=c1n(Cc2ccc(C(F)(F)F)cc2)nc2ncccn12,133.4%
24,Cc1cc(C(=O)N2CCCC2c2nc(O)cc(C(C)C)n2)on1 (stereo not given),118.7%

# — ChEMBL document CHEMBL3988442, “University of Dundee, Small-Polar-MMV Screening Library” (2021)
